The structures appear in SMILES notation. Active and inactive are the calls of the source.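 Rule for the calls, unless noted: active = NADPH fluorescence slope more negative than the mean of all samples by about 3 SD, 99.7% confidence; inactive = the rest.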

A short description of assay [1]: inhibitors of TNFa-induced NFkB p65 translocation, primary screen, imaging, HUVEC, MLSMR starter and 10KST1 sets (AID 438;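 active = inhibition above 20% together with a positive visual image hit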;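 note: compound added about 3h40 before a 20 min TNFalpha stimulation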;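 for inhibition: signal is the nuclear over cytoplasmic p65 intensity ratio per well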). The conditions noted are these: HUVEC TNFa-induced p65 nuclear translocation; cell count: measured here: nuclei count (cytotoxicity indicator), at 2.08 µM; inhibition: at 2 µM, stronger effect = higher value, 0% TNFa-plus-vehicle, 100% no-TNFa wells.
A short description of assay [2]: reduction of polyQ htt aggregates in cells – imaging, exon1htt(103Q)mCFP cells, high-content imaging, primary screen (AID 483;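 active = visual image review flags a hit and inhibition of aggregation exceeds 20%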;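 note: compound exposure lasted 3 days before fixation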;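 for nuclei count: percent of the per-plate median nuclei count of sample wells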). The conditions noted are these: exon1htt(103Q)mCFP cell line, aggregate imaging, at 2 µM; inhibition of aggregation: stronger effect = higher value; nuclei count: measured here: cell count, toxicity.
A short description of assay [3]: endothelial E-selectin expression blockers – imaging, HUVEC, immunofluorescence, MLSMR starter and 10KST1 sets, primary screen (AID 487;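 active = visually confirmed hit in the image check and inhibition above 20%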;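 for inhibition: signal is fraction of cell area covered by stained E-selectin grains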;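 for nuclei count: 100% = median nuclei count of all wells on the same plate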). The conditions noted are these: HUVEC TNFalpha-induced E-selectin immunofluorescence imaging, at 2 µM; inhibition: stronger effect = higher value; nuclei count: measured here: cell number, toxicity.
Assay [4] in a line: Primary imaging screen for DUSP6 inhibitors that restore phospho-Erk in transfected HeLa cells, chemical complementation (AID 609;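 active = compounds giving at least 50% inhibition in the cell-based MKP-3 phosphatase rescue imaging test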;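 for inhibition: phospho-Erk level distribution per well compared with pooled transfected vehicle control wells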). The conditions noted are these: HeLa MKP-3 transfected, phospho-Erk imaging KS statistic, at 10 µM, cells stimulated with TPA for 15 min.
Assay [5] deals with Dual specificity protein phosphatase 6 (Homo sapiens) (UniProt Q16828). Described as above. The conditions noted are these: HeLa MKP-3 transfected, phospho-Erk imaging KS statistic; at 10 µM; stronger effect = higher value; cells stimulated with TPA for 15 min.
Assay [6] deals with Voltage-gated potassium channel subunit beta-2 (Rattus norvegicus) (UniProt P62483). The assay can be described thus: inhibitors of rat Kvbeta2 reductase activity – biochemical, NADPH fluorescence, primary screen (AID 622;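 active = fluorescence slope higher than the sample average by over 3 SD, cut at about -0.22 in these data, passing the limit was not always enough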;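 note: slope of raw intensity against log time taken from 70 to 1610 s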). The conditions noted are these: recombinant KvBeta, 4-cyanobenzaldehyde reduction, at 10 µM, stronger effect = higher value.
The target is the same in assay [7]. The assay can be described thus: enhancers of rat Kvbeta2 NADPH turnover – biochemical, NADPH fluorescence, primary screen (AID 623).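 Note: fluorescence intensity change per second fitted from 20 to 320 s.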 The conditions noted are these: Recombinant KvBeta, NADPH fluorescence decrease slope, 10 min; at 10 µM; stronger effect = lower value.
The target in assay [8] is Muscarinic acetylcholine receptor M4 (Homo sapiens) (UniProt P08173). The assay can be described thus: M4-linked GIRK flux change, two-sided – cell-based, HEK293 M4/GIRK, thallium flux, BTC-AM, M4 allosteric agonist project, primary screen (AID 625;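 active = fluorescence slope after compound addition differing from the mean of all tested samples at 99.7% confidence, mostly higher but some lower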;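 note: thallium influx through GIRK channels coupled to M4 in HEK293 cells with BTC-AM dye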). The conditions noted are these: at 10 µM, actives lie on both sides.
Assay [9] can be described thus: inhibitors of larval lipid processing in zebrafish, primary screen, whole organism, PED6 fluorescence, gall bladder and intestine (AID 686;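 active = a full or partial loss of lipid-probe fluorescence in the fish gall bladder, intestine or both, judged by eye; inactive = no fluorescence loss, or compound toxic to the fish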;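 note: larvae 5 to 7 days old with five fish per well; signal comes from phospholipase A2 cleavage of quenched PED6 carried via bile; overnight exposure to compound and PED6 before scoring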). The conditions noted are these: Zebrafish larvae PED6 lipid processing, fluorescence scoring; screened at 20 µM (by protocol).
Assay [10] can be described thus: loss of swimming-algae plug formation – whole organism, Chlamydomonas reinhardtii, WT vs cilia-less mutant, absorbance, 96-well, primary screen (AID 463189;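 active = inhibition at or above 50% relative to wild type and mutant plate controls; inactive = inhibition below 50%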;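 note: 0% = wild type cc124 cells in DMSO and 100% = ciliumless bld1 mutant cells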). The conditions noted are these: Chlamydomonas reinhardtii gravitaxis, OD600 absorbance, 2 days; at 10 µM; stronger effect = higher value.
The nature of assay [11]: blockers of RIG-like receptor reporter activation – cell-based, Sendai virus stimulus, luciferase, 10K MLSCN set, TLR/RLR signaling modifier project, primary screen (AID 602276;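 active = inhibition at or above 50% at 10 µM; inactive = inhibition below 50%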;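 note: firefly luciferase from ISG56 promoter only with Renilla not read in this screen; 0% = Sendai virus plus DMSO and 100% = medium plus DMSO without virus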). The conditions noted are these: HEK293 RL24 IRF3 luciferase reporter, at 10 µM, stronger effect = higher value. On the technique in general: In a reporter assay the amount or activity of a reporter protein is the signal.

The nature of assay [12]: TLR3 IRF3 reporter activation blockers – cell-based, poly I:C stimulus, luciferase, 10K MLSCN set, primary screen (AID 602277;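 active = inhibition of the reporter signal at or above 50%; inactive = inhibition below 50%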). The conditions noted are these: HEK293-TLR3 RL24 IRF3 luciferase reporter, at 10 µM, stronger effect = higher value.
The mark [13] stands for this setting: measured here: cell density z-score.
The mark [14] stands for this setting: measured here: nuclear c-Myc green intensity z-score.
Setting [15] is: measured here: nuclear pErk red intensity z-score, stronger effect = higher value.

Sequence of Muscarinic acetylcholine receptor M4 (Homo sapiens) (P08173 whole entry, looked up): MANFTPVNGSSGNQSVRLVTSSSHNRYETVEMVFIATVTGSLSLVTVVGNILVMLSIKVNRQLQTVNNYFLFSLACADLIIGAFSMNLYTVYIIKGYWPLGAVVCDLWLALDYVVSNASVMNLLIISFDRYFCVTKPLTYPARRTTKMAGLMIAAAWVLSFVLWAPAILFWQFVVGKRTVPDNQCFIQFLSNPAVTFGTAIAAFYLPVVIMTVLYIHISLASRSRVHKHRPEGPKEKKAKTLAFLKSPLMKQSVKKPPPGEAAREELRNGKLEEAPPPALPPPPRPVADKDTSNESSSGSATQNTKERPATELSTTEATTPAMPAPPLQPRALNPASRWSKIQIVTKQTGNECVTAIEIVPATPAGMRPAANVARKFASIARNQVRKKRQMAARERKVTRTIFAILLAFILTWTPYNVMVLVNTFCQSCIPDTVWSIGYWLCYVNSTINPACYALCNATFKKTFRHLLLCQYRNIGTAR
Sequence of Voltage-gated potassium channel subunit beta-2 (Rattus norvegicus) (P62483 whole entry, looked up): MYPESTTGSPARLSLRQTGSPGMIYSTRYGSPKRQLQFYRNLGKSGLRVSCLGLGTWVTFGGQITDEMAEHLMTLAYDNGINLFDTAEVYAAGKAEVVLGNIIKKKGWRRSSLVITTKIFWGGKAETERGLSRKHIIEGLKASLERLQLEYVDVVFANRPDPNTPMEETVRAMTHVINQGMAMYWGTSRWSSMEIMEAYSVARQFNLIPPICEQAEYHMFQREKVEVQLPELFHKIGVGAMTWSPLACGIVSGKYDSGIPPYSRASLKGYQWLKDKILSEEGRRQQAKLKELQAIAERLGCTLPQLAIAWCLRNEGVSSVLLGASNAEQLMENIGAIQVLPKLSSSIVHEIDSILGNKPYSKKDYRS
Sequence of Dual specificity protein phosphatase 6 (Homo sapiens) (Q16828 whole entry, looked up): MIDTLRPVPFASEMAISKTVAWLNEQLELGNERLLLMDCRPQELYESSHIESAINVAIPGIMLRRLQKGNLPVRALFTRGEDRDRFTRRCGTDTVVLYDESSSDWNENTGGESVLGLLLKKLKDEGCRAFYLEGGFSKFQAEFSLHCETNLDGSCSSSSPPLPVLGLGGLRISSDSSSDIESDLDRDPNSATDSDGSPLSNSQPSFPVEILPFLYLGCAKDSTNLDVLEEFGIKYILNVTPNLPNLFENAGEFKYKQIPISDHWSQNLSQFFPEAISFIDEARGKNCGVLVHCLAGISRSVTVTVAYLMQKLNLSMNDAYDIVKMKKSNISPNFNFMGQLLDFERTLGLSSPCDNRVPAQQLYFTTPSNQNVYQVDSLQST

For orientation: inhibition means the change of the read-out against control, counted positive when it falls. Turning to `CCOC(=O)c1[nH]c2ccc(Br)cc2c1NC(=O)CNC`, the cell count in [1] came out at 737. In addition, the inhibition in assay [1] was 5.1% (inactive); in [3], -29% (inactive); in [5] it was 11.9% (inactive); in [10] it was -9.05% (inactive); in [11] it was 18.6% (inactive); in [12], 33.1% (inactive). Further, the inhibition of aggregation in assay [2] was -0.9% (inactive). In addition, the results for the nuclei count in [2] and in assay [3] were 113% and 141%, respectively. Besides, the figures for the z-score in assay [4] (setting [13]), in assay [4] (setting [14]) and in assay [4] (setting [15]) were -0.195, 0.821 and 0.769, respectively. In addition, the fluorescence slope in assay [6] is -0.518 (inactive); in assay [8], 0.00596 (inactive). The NADPH fluorescence slope in assay [7] was -6.6e-05 (inactive). Also, the outcome in [9] was inactive.

Turning to `CC(C)(C)NCc1cc2ccccc2[nH]c1=O`, in assay [1], the cell count was 585. For the same molecule, the inhibition in assay [1] is 4.5% (inactive); in assay [3] it was -165% (inactive); in assay [5], 16.8% (inactive); in [10] it was 3.94% (inactive); in [11], 12.2% (inactive); in assay [12] it was 18.4% (inactive). Further, in assay [2], the inhibition of aggregation was -3.4% (inactive). The figures for the nuclei count in assay [2] and in assay [3] were 102% and 146%, respectively. For the same molecule, the z-score in [4] (setting [13]) was -1.28; in [4] (setting [14]), 1.15; in assay [4] (setting [15]) it was 0.508. The fluorescence slope in assay [6] was -0.451 (inactive); in assay [8], 0.00463 (inactive). Further, the NADPH fluorescence slope in [7] was -4.7e-05 (inactive). For the same molecule, the molecule was classed as inactive in assay [9].

As for `CC(=Nc1cccc(O)c1)c1sc2ccccc2c1O`, the cell count in assay [1] stood at 745. Moreover, the inhibition is -2.4% (inactive) in assay [1]; -0.7% (inactive) in assay [3]; 13.2% (inactive) in assay [5]; -2.68% (inactive) in [10]; -6% (inactive) in [11]; 76.3% (active) in [12]. In addition, in [2], the inhibition of aggregation was -13% (inactive). Further, the figures for the nuclei count in assay [2] and in [3] were 96.4% and 123%, respectively. Also, the z-score in assay [4] (setting [13]) is 0.824; in assay [4] (setting [14]), 0.631; in assay [4] (setting [15]) it was -1.52. Also, the fluorescence slope is -0.303 (inactive) in assay [6] and 0.0088 (inactive) in assay [8]. Moreover, the NADPH fluorescence slope in [7] was -6.7e-05 (inactive). For the same molecule, the outcome in assay [9] is “inactive; toxic”.

On to `O=C1C2ON(c3ccccc3)C(c3cccnc3)C2C(=O)N1c1ccccc1` (stereo not given), for which the cell count in assay [1] is 667. For the same molecule, the inhibition in assay [1] was -4.7% (inactive); in assay [3] it was -28.2% (inactive); in assay [5], 16% (inactive); in [10] it was -4.82% (inactive); in [11], -8.41% (inactive); in [12], -21.8% (inactive). Further, in assay [2], the inhibition of aggregation is -1.5% (inactive). The results for the nuclei count in assay [2] and in assay [3] were 104% and 130%, respectively. Besides, the z-score in assay [4] (setting [13]) is 0.476; in assay [4] (setting [14]), 0.609; in assay [4] (setting [15]) it was -0.133. Besides, the fluorescence slope is -0.503 (inactive) in assay [6] and 0.00593 (inactive) in assay [8]. Besides, the NADPH fluorescence slope in [7] was -2.9e-05 (inactive). For the same molecule, the molecule was classed as inactive in assay [9].

As for `Cc1c(NC(=O)c2ccc(=O)oc2)c(=O)n(-c2ccccc2)n1C`, the cell count in assay [1] was 553. The inhibition in assay [1] was -12.6% (inactive); in assay [3], -22.2% (inactive); in [5] it was 3.42% (inactive); in [10], 23.3% (inactive); in assay [11] it was 22.3% (inactive); in assay [12], 24.4% (inactive). In [2], the inhibition of aggregation was 1.2% (inactive). Moreover, the figures for the nuclei count in assay [2] and in assay [3] were 78.4% and 119%, respectively. In addition, the z-score in assay [4] (setting [13]) is -1.01; in [4] (setting [14]) it was 0.226; in assay [4] (setting [15]), 0.431. For the same molecule, the fluorescence slope in assay [6] is -0.249 (inactive); in assay [8], 0.00562 (inactive). Besides, the NADPH fluorescence slope in [7] was -7.6e-06 (inactive). The outcome in [9] was inactive.

In the case of `COc1ccc(/C(O)=C2/C(=O)C(=O)N(CCCN(C)C)C2c2ccco2)cc1Cl` (stereo not given), in [1], the cell count stood at 697. For the same molecule, the inhibition in assay [1] is -3.7% (inactive); in [3] it was -9% (inactive); in [5], 6.04% (inactive); in [10] it was 14.2% (inactive); in assay [11], -5.81% (inactive); in [12] it was -1.63% (inactive). In addition, the inhibition of aggregation in [2] is -6.2% (inactive). Moreover, the nuclei count was determined as 110% in assay [2] and 134% in assay [3]. For the same molecule, the z-score is 0.269 in assay [4] (setting [13]), -1.33 in assay [4] (setting [14]) and -0.259 in assay [4] (setting [15]). The fluorescence slope is -0.426 (inactive) in assay [6] and 0.00515 (inactive) in assay [8]. Further, the NADPH fluorescence slope in assay [7] was -4.3e-05 (inactive). The molecule was called inactive in [9].

On to `CCOC(=O)CC(C#N)c1cn(C)c2ccccc12` (stereo not given), for which the cell count in assay [1] was 657. In addition, the inhibition in assay [1] was -0.6% (inactive); in [3], 8.5% (inactive); in assay [5], -7.28% (inactive); in assay [10], 13.1% (inactive); in [11], 21.5% (inactive); in [12], 28.2% (inactive). Besides, the inhibition of aggregation in assay [2] is 2.2% (inactive). The nuclei count stood at 104% in [2] and 135% in assay [3]. Also, the z-score in assay [4] (setting [13]) was -1.04; in [4] (setting [14]) it was 0.465; in assay [4] (setting [15]), 0.369. For the same molecule, the fluorescence slope was -0.46 (inactive) in assay [6] and 0.00661 (inactive) in [8]. In addition, in [7], the NADPH fluorescence slope is -3.8e-05 (inactive). Besides, in [9], the call was inactive.

`Cc1cc(O)c(C(C)C)cc1N=C1CSC(=O)N1`: the cell count in [1] was 428. In addition, the inhibition is -5.3% (inactive) in assay [1]; -9% (inactive) in assay [3]; 12.8% (inactive) in assay [5]; -20% (inactive) in [10]; 13% (inactive) in assay [11]; 19.6% (inactive) in assay [12]. Moreover, the inhibition of aggregation in assay [2] was 10.4% (inactive). The figures for the nuclei count in assay [2] and in assay [3] were 60.9% and 98.6%, respectively. The z-score in assay [4] (setting [13]) is 0.698; in assay [4] (setting [14]) it was -0.53; in assay [4] (setting [15]), 0.0977. Further, the fluorescence slope was -0.483 (inactive) in [6] and 0.00491 (inactive) in assay [8]. Further, the NADPH fluorescence slope in [7] is -5.3e-05 (inactive). For the same molecule, the result in [9] was inactive.

With `Cc1nc2ccccc2cc1O`, the cell count in assay [1] was 395. Besides, the inhibition is -0.5% (inactive) in [1]; -67% (inactive) in [3]; 1.42% (inactive) in [5]; 53.3% (active) in assay [10]; 17.5% (inactive) in assay [11]; 27.8% (inactive) in [12]. For the same molecule, the inhibition of aggregation in [2] was 21.5% (inactive). Further, the nuclei count came out at 80.3% in assay [2] and 103% in assay [3]. Besides, the z-score was -0.53 in assay [4] (setting [13]), -0.624 in [4] (setting [14]) and 1.27 in [4] (setting [15]). In addition, the fluorescence slope in assay [6] is -0.392 (inactive); in assay [8] it was 0.00432 (inactive). Moreover, in assay [7], the NADPH fluorescence slope was -3.6e-05 (inactive). The molecule was classed as inactive in assay [9].

With `CN(C)CC(O)COc1ccc(-c2ccc(C#N)cc2)cc1` (stereo not given), the cell count in assay [1] came out at 626. The inhibition is -1.5% (inactive) in assay [1]; -19.8% (inactive) in assay [3]; -2.59% (inactive) in [5]; 98.7% (active) in assay [10]; -0.588% (inactive) in assay [11]; -4.77% (inactive) in [12]. The inhibition of aggregation in assay [2] was 6.6% (inactive). In addition, the figures for the nuclei count in assay [2] and in assay [3] were 89.7% and 139%, respectively. The z-score in assay [4] (setting [13]) is 0.638; in assay [4] (setting [14]) it was -0.472; in [4] (setting [15]), 2.41. In addition, the fluorescence slope in assay [6] was -0.371 (inactive); in assay [8], 0.00456 (inactive). Also, the NADPH fluorescence slope in assay [7] was -4.8e-05 (inactive). Moreover, the outcome in [9] was inactive.

The record behind these values is PubChem BioAssay.
